# Assay outcomes deposited in PubChem BioAssay by National Center for Advancing Translational Sciences (NCATS).
# ELG1 genotox – genotoxicity induction in ELG1-luciferase HEK293T cells; Potency, µM (doses to about 46 µM), actives largely listed as activators; 1.3% of 330,000 active; HEK293T ELG1-luciferase reporter, luminescence, 16 h; also: nearly all actives have a fitted effect of over 60% in size
#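 DMSO vehicle served as control against compound-treated ELG1-luciferase HEK293T cells; exposure lasted 16 hr at 37 °C and 5% CO2, followed by ONE-Glo luminescence detection after 30 min.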
# Rab9 prom act – Rab9 promoter activation | Huh7 Rab9 promoter-luciferase reporter, luminescence, 24 h | 2.8% of 320,000 active | Potency, µM (titrated, usually from 9.22 µM), most hits filed as activators; also: nearly all actives have a fitted effect of over 60% in size
#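 Rab9 promoter-driven luciferase in stably transfected Huh7 cells; 1500 cells/well rested 2 h, exposed to compound in DMSO for 24 h at 37 °C, 5% CO2. Luminescence read 10 min after adding luciferase reagent at ambient temperature.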
# FLuc counter – firefly luciferase modulation, counter-screen for miR-21 project | purified FLuc, Km substrates, luminescence inhibition | AID 588342 | Potency, µM (titrated, usually from 57.5 µM), most hits filed as inhibitors | 6.9% of 360,000 active | P08659; also: nearly all actives have a fitted effect of over 55% in size
# Target sequence (P08659 whole entry, looked up): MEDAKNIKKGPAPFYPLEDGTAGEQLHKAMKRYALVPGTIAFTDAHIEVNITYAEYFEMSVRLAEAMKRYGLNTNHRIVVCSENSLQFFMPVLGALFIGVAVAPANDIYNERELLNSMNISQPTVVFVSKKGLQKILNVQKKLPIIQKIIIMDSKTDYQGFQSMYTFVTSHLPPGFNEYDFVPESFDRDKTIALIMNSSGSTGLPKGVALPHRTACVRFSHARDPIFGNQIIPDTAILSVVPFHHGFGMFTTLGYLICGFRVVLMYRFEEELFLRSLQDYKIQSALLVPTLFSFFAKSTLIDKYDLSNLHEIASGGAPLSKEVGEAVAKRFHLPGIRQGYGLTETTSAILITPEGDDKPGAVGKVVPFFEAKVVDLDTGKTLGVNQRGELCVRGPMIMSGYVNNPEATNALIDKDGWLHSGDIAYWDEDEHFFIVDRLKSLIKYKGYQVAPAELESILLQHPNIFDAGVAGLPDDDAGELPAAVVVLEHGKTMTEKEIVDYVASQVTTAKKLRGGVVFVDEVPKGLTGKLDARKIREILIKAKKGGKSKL
#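 Biochemical qHTS of compounds, final roughly 60 µM downward over six points, against 10 nM purified firefly luciferase using Km concentrations of substrates (10 uM D-luciferin, 10 uM ATP) in Tris acetate pH 7.5 buffer; luminescence output.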
# SMN2 splice enh – enhancers of SMN2 splice variant expression; HEK293 SMN2-luciferase splicing reporter, luminescence, 30-36 h; 2.8% of 210,000 active; Potency, µM (highest dose often 46.1 µM), hits mostly activators; also: nearly all actives have a fitted effect of over 55% in size
#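 HEK293 cells carry an SMN2 minigene-luciferase reporter in which exon 7 inclusion puts luciferase in frame. Cells were seeded at 2000 cells/well, attached for 10-12 hours, then exposed to compounds for 30-36 hours at 37C before ONE-Glo luminescence.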
# NPC1 promoter act – activators of NPC1 promoter; 2.4% of 320,000 active; AID 485313; Huh7 NPC1 promoter luciferase reporter, 24 h; Potency, µM (titrated, usually from 9.22 µM), most hits filed as activators; also: nearly all actives have a fitted effect of over 60% in size
#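 Readout is luciferase luminescence, reflecting NPC1 promoter activation in stably transfected Huh7 cells after 24 h compound exposure at 37 °C in reduced-serum medium with 10% FBS.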
# Hits are given with their value; . = inactive; ? = inconclusive; / = no result shown; [ ] = remark or other dose. Only some compounds are listed: those with a hit (about 7.5% of all), similar ones and a draw of the others. Calls follow the shape of the dose curve; as a rule, active = well fitted curve in the direction sought with a large enough effect; inconclusive = small, poorly fitted or top-dose-only effect, or another doubt; inactive = no such curve, though single readings can be large; an effect the other way counts as inactive or inconclusive.
SMILES,ELG1 genotox,Rab9 prom act,FLuc counter,SMN2 splice enh,NPC1 promoter act
Cn1c(=Nc2ccccc2)sc2ccccc21,?,.,21µM,.,.
CCCc1cc(=O)oc2c(CN3CCN(C)CC3)c(O)c(Cl)cc12,.,.,.,/,.
COc1ccccc1C(=O)Nc1cccc(Oc2c(F)c(F)c(F)c(F)c2F)c1,.,.,.,/,.
Cc1cc(O)ccc1Nc1nc2ccccc2nc1Nc1ccc(O)cc1C,.,.,17µM,.,.
COc1ccc(/C=C/C2=NC(=C\N(C)C)/C(=O)O2)cc1,?,?,21µM,.,?
COc1ccc(C(=O)Nc2nnc(-c3cccs3)s2)cc1,0.517µM,0.794µM,1.2µM,7.08µM,1µM
COCC(=O)Nc1c(C(=O)Nc2ccc(C)cc2)oc2ccccc12,/,/,.,7.9µM,/
COc1ccc(/C=C/C(=O)N2CCC(c3nc4ccccc4o3)CC2)cc1,/,/,19µM,/,/
COCCNS(=O)(=O)c1ccc(-c2ccc(C)cc2)cc1,.,.,.,/,.
O=C(NC(=S)Nc1cccnc1)c1cc2ccccc2o1,?,.,6.7µM,/,.
Cc1occc1C(=O)Nc1nnc(-c2cccs2)s1,?,3.16µM,?,3.55µM,?
Cc1ccc2nc(NC(=O)c3ccc(OCC4CCCO4)cc3)sc2c1 (configuration not stated),.,?,3µM,.,?
CC(=O)C1=C(O)C(=O)N(CO)C1c1ccccc1F (configuration not stated),.,.,.,.,.
COc1ccccc1NC(=O)CSc1nc2nc(C)cc(C)c2c(=O)[nH]1,.,.,.,3.5µM,.
COc1cc(OC)cc(C(=O)N[C@H](C(=O)OCC(=O)N2CCc3ccccc32)C(C)C)c1,.,.,15.1µM,.,.
Cc1nc2ccc(NC(=O)c3cc([N+](=O)[O-])cc([N+](=O)[O-])c3Cl)cc2s1,?,.,12µM,.,.
COc1ccccc1NC(=O)N1CCN(Cc2nc3ccc(C)cc3o2)CC1,/,/,.,/,/
Oc1ccccc1Nc1nc2ccccc2n2nnnc12,/,/,?,.,/
COc1ccc(CCNc2nc3c(-c4cccc(C(F)(F)F)c4)nnn3c3ccccc23)cc1OC,/,/,.,.,/
Nn1c(SCc2ccccc2)nc2ccccc21,?,3.2µM,19µM,/,1.8µM
COc1cc(-c2cc(C(=O)Nc3cccc(S(=O)(=O)N(C)C)c3)c3ccccc3n2)cc(OC)c1OC,.,.,.,/,.
Cn1c(-c2ccccc2)cnc1SCC(=O)N1CCCCC1,?,0.316µM,1.2µM,1.41µM,0.398µM
NC(=O)c1ccccc1NC(=O)/C=C/C(=O)O,.,.,.,.,.
N#Cc1cc(-c2ccccc2)nn1-c1ccccc1,?,.,.,.,.
CCCCNC(=O)CSc1nc2ccc(Nc3nc(N4CCOCC4)nc(N4CCOCC4)n3)cc2s1,.,.,.,/,.
SMILES,ELG1 genotox,Rab9 prom act,FLuc counter,SMN2 splice enh,NPC1 promoter act
CC1=NN(c2ccccc2)C(=O)C1c1ccccc1 (configuration not stated),.,.,.,.,.
O=C(O)c1c2c(nc3ccccc13)/C(=C/c1ccc(OC(F)F)cc1)CCC2,?,?,12µM,/,?
CC/C(=N\OC(=O)c1ccc(OC(C)C)cc1)c1ccc(C)cc1,.,.,?,.,.
CCN(CC(=O)Nc1ccc2c(c1)OCCO2)C(=O)/C=C/c1ccccc1,.,.,?,?,.
COc1ccc(CCNc2nc(-c3ccncc3)cs2)cc1OC,.,.,21.3µM,/,.
Cc1ccc(NC(=O)c2c(C)nc3sc(C(=O)NC4CCCC4)c(N)c3c2-c2ccco2)c(C)c1,.,.,.,.,.
C/C(=N\NC(=O)c1cc(-c2cccs2)nc2ccccc12)c1ccccn1,.,.,23.9µM,.,.
CCCC(=O)Nc1ccc2oc(-c3ccc(OC)c(Br)c3)nc2c1,?,6.31µM,?,.,?
O=C(/C=C/c1ccco1)c1ccccc1O,?,.,10.7µM,/,.
CCCC(=O)Nc1nc2ccc(NC(=O)c3ccccc3F)cc2s1,.,.,.,/,.
COc1cccc(NC(=O)c2ccc3nc(C)sc3c2)c1,23µM,1.1µM,11µM,/,1.6µM
CCc1ccc(NC(=O)Cn2c(=O)n(CCC(=O)NCCc3ccc(Cl)cc3)c(=O)c3ccccc32)cc1,/,/,.,.,/
O=C(/C=C/c1cccs1)Nc1ccc(S(=O)(=O)Nc2ncccn2)cc1,.,.,.,/,.
O=C(Nc1ccc(Cl)cc1)Nc1cnccn1,.,.,?,/,.
C/C(=N\NC(=O)c1cc2c(s1)CCC(C)C2)c1ccncc1 (configuration not stated),.,.,9.5µM,.,.
Cc1ccc(-c2ccc(SCC(=O)N3CCc4ccccc43)nn2)cc1,.,.,?,.,.
Cc1ccc(NC(=O)c2ccc(C(=O)c3ccccc3)cc2)nc1,?,.,19µM,/,.
O=C(CSCc1ccc(F)cc1)Nc1ccccc1,.,.,.,.,.
CCOC(=O)c1c(NC(=O)c2cccnc2)sc(C)c1C,.,.,.,.,.
COc1cccc(-n2cnc3scc(-c4cccs4)c3c2=O)c1,.,.,.,.,.
CC(C(=O)c1c[nH]c(C(=O)N=CN(C)C)c1)c1ncc(C(F)(F)F)cc1Cl (configuration not stated),.,.,.,.,.
CN1CCN(c2ccc(NC(=O)CSc3ccccc3)cc2F)CC1,2.1µM,1.4µM,11µM,11µM,1.8µM
O=C(Nc1nc(-c2ccccc2)ns1)c1cccs1,.,?,15.1µM,12.6µM,?
C/C(=N\NC(=O)CSc1nc2ccccc2o1)c1cccc(O)c1,.,.,.,/,.
CCc1ccccc1N(CC(=O)NCc1ccc(OC)cc1)C(=O)CCC(=O)Nc1ccccn1,.,.,.,/,.
SMILES,ELG1 genotox,Rab9 prom act,FLuc counter,SMN2 splice enh,NPC1 promoter act
Cc1cc(SCC(=O)Nc2nsc(-c3ccc(C(C)(C)C)cc3)n2)nc2ccccc12,/,/,/,14.1µM,/
Cc1cccc(C(=O)Nc2ccc(O)cc2)c1,.,?,?,.,?
O=C(c1cc(COc2c(F)cccc2F)on1)N1C[C@H]2CC[C@H]1C2,12µM,1.6µM,12µM,/,3.2µM
Cc1ccc(C(=O)/C=C/c2ccc(-c3ccccc3[N+](=O)[O-])o2)cc1,.,.,19µM,.,?
Cc1ccccc1/C=N\NC(=O)c1ccc(Cn2cccn2)o1,.,.,17µM,.,.
Cc1ccc(NC(=O)Nc2cccc([N+](=O)[O-])c2)cc1F,.,.,10.7µM,/,?
Cc1ccc(S(=O)(=O)NCCC(=O)NCCN2CCCCCC2)cc1,.,.,.,.,.
COc1cc(Cl)c(C)cc1Nc1ncnc2c1nc1n2CCCC1,/,/,.,/,/
O=C(Nc1ccccn1)c1sc2cc([N+](=O)[O-])ccc2c1Cl,.,1.26µM,?,/,?
O=C(/C=C/Nc1ccccc1)c1ccccc1,?,1µM,0.34µM,11µM,0.56µM
O=C(N/N=C/C(Cl)=C/c1ccccc1)c1ccccc1F,?,?,12µM,/,?
COc1ccc(N2C(=O)[C@@H]3[C@H](C2=O)[C@H]2c4ccccc4C=CN2[C@@H]3C(C)=O)cc1,.,.,?,.,.
Cc1ccc(S(=O)(=O)Nc2cccc(-c3ccc(N4CCCCCC4)nn3)c2)c(C)c1,?,?,11µM,/,?
